Pf growth 96h: inhibits malaria parasite growth, 96 h. hit rate 6.9% among 320,000. Potency, µM (doses to about 28.7 µM), for the others: at the highest dose activity change, negative = inhibition, actives largely listed as inhibitors. P. falciparum luciferase reporter growth, 96 h. AID 504834; further: potency means the concentration at half of the fitted maximal effect; on the % scale 0 is the no-effect control and ±100 the full control effect
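Delayed-death screen, second-generation endpoint: infected erythrocytes, 2% hematocrit, 0.05% parasitemia final; 96 hours at 37 C, 5% CO2; luciferase detection reagent; luminescence decrease equals reduced growth.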
CHX counter: counter-screen hit for Shiga toxin inhibitors, cycloheximide; cell reporter, cycloheximide protein synthesis inhibition counterscreen; max response, %; hit rate 12% among 300,000; AID 2314; in the data active means max response mostly above about 13%, no sharp cut-off; inactive means mostly below about 14%; further: read at 38.3 µM for the half of the compounds with a filed dose; 0% is about no effect
Shiga toxin inh: inhibitors of Shiga toxin in Vero cells; Vero cells, Shiga toxin protein synthesis inhibition reporter; inhibition, % at 38.7 µM; hit rate 9.2% among 290,000; AID 2315; in the data active means inhibition mostly above about 28%, no sharp cut-off; inactive means mostly below about 43%; further: 0% is about no effect
Pf growth 48h: inhibits P. falciparum growth in the first generation, 48 h | P. falciparum luciferase growth in erythrocytes, 48 h | Potency, µM (titrated, usually from 28.7 µM), for the others: at the highest dose activity change, negative = inhibition, hits mostly inhibitors | hit rate 5.9% among 310,000; further: potency means the concentration at half of the fitted maximal effect; on the % scale 0 is the no-effect control and ±100 the full control effect
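Erythrocytes infected with P. falciparum carrying an integrated firefly luciferase reporter (2% hematocrit, 0.1% parasitemia final) were exposed to compounds in RPMI 1640 with 0.5% Albumax at 37 C, 5% CO2. Growth inhibition was scored as reduced luminescence.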
LmPK inh: inhibitors of Leishmania mexicana pyruvate kinase; Q27686; purified LmPK, Kinase-Glo ATP luminescence, 1 h; Potency, µM (series often up to 57.5 µM), inactives show at the highest dose activity change, negative = inhibition, most hits filed as inhibitors; hit rate 0.37% among 290,000; AID 1721; further: potency means the concentration at half of the fitted maximal effect; on the % scale 0 is the no-effect control and ±100 the full control effect
Target sequence (Q27686 whole entry, looked up): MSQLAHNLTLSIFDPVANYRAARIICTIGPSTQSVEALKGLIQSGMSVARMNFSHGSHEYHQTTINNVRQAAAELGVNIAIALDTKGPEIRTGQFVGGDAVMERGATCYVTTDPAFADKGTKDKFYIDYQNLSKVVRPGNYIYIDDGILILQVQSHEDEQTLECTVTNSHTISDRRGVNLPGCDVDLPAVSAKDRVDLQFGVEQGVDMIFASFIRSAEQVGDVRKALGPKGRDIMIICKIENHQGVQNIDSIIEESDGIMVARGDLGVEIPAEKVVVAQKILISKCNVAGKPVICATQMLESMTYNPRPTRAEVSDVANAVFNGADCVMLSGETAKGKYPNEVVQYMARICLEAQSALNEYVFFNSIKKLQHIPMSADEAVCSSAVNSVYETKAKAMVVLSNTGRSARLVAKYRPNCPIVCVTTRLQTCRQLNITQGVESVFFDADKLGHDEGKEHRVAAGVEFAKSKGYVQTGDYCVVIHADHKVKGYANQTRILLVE
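Kinase-Glo luminescence read after 1 h RT reaction of 0.1 nM LmPK with 0.5 mM PEP and 0.1 mM ADP. Activity scaled between uninhibited and enzyme-free controls.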
Numbers without * were called inactive; i = inactive; ? = inconclusive; . = no result given; + = active, no number; ! = a repeat was not active; [ ] = remark or other dose. Sampled rows, rich in hits. Any-hit rate of the full collection: about 22%. Unless noted, the call rests on the fitted dose curve; in most records, active means well fitted inhibition curve with a large enough effect; inconclusive means small, poorly fitted or top-dose-only effect, or another doubt; inactive means no such curve, though single readings can be large or run the other way.

SMILES	Pf growth 96h	CHX counter	Shiga toxin inh	Pf growth 48h	LmPK inh
CC(C)(C)OC(=O)N1CCC(NC(=O)c2nc[nH]c2C(=O)NCC(=O)OCc2ccccc2)CC1	40%	-1	7	0%	-1%
Cc1ccc(NC(=O)CSc2nnc(Cc3cccn3C)n2-c2ccc(F)cc2)cc1	?	7	-15	?	1%
Cc1ccc(C2=NN(CCC(=O)NCc3ccc4c(c3)OCO4)C(=O)CC2)cc1	?	20*	-4	6%	-2%
Cn1nc(C(F)(F)F)c(C(=O)Nc2ccc(F)cc2F)c1Sc1ccc(C(F)(F)F)cc1	8.3µM*	-3	-3	?	0%
COc1ccc(NC(=O)CC2C(=O)N(c3ccc(OC)cc3)C(=S)N2NC(=O)c2cccc(F)c2)cc1 (configuration not stated)	43%	3	18	30%	2%
COc1ccc(OCC(=O)N2CCCC(CO)(CCOc3ccccc3)C2)cc1 (configuration not stated)	19%	0	-6	?	8%
CC(=O)c1ccc(N2CCN(CCC#N)CC2)c(F)c1	.	-1	-8	18%	-1%
CCOC(=O)/C(C#N)=C/c1c(N2CCN(c3ccc(OC)cc3)CC2)nc2c(C)cccn2c1=O	12µM*	2	2	9.3µM*	9%
CCC1(C)Cc2c(sc3nc(SC)nc(NCCN(C)C)c23)CO1 (configuration not stated)	3.7µM*	-2	-10	?	2%
CCCc1cc(-c2nc(-c3ccc(Cl)cc3)cs2)ccn1	0%	30	14	21%	3%
CCN(CC)S(=O)(=O)c1ccc(N2CCOCC2)c(NC(=O)c2cc(C)cc(C)c2)c1	?	-3	-3	10µM*	4%
COc1ccc(Nc2cccccc2=O)cc1	65%	15	27	38%	-1%
COC(=O)c1sc(-c2ccc(Cl)cc2)cc1N	194%	66*	80*	203%	2%
Cc1ccccc1OCC(=O)Nc1nnc(C2CCCC2)s1	-20%	1	29	21%	-2%
CN(C)c1ccc(-c2nnc(SCC3CCCO3)n2C)cc1 (configuration not stated)	-17%	44*	80*	44%	-9%
CC(C)CNC(=O)c1ccccc1NC(=O)CCSc1ccccc1	?	-1	-13	14%	5%
CCC1(C)Cc2sc3c(=O)[nH]c(=S)[nH]c3c2CO1 (configuration not stated)	66%	23	25	-6%	-2%
COc1ccc2oc(=O)c(/C(C)=N/Nc3ccccc3)cc2c1	-21%	6	21	17%	-2%[11.5 µM]
CCNC(=O)COc1ccc2ccccc2c1	2%	71*	58*	83%	0%
CO/N=C/C1CCN(c2ncc(C(F)(F)F)cc2Cl)C1=O (configuration not stated)	26%	6	56	10%	-8%
Cc1n[nH]c(C)c1CCCOc1ccccc1	63%	6	-3	.	-5%
CC(=O)c1cccc(NC(=O)CN2C(=O)NC(C)(c3ccc4c(c3)OCCCO4)C2=O)c1 (configuration not stated)	-1%	.	.	?	.
COc1ccc2oc(=O)c(C(=O)NCC3CCCO3)cc2c1 (configuration not stated)	-8%	29*	45	.	2%
Cc1cc(C(=O)CSc2nnc(-c3ccco3)o2)c(C)n1CC1COc2ccccc2O1 (configuration not stated)	4.7µM*	2	23	10µM*	5%
N=C1SCC(=O)N1c1ncc(Cc2ccc(F)cc2)s1	114%	-2	-5	?	0%
SMILES	Pf growth 96h	CHX counter	Shiga toxin inh	Pf growth 48h	LmPK inh
Cn1cc(/C=C/C(=O)N2CCCC(C(=O)c3cccc4ccccc34)C2)cn1 (configuration not stated)	54%	1	7	-11%	-2%
CCN(CC)S(=O)(=O)c1ccc(N2CCOCC2)c(NC(=O)c2ccccc2)c1	?	7	-12	?	1%
Cc1cc(C)c2c(N)c(C(=O)c3ccc(Br)cc3)oc2n1	15%	13	15	5%	5%
CCS(=O)(=O)N1Cc2ccccc2CC1C(=O)Nc1nc2c(C)cccc2s1 (configuration not stated)	?	27*	60*	36%	1%
C/C(CC(=O)NC1CCCCCC1)=N\NC(=O)c1cnccn1	-14%	26*	46*	8%	1%
COc1ccc(CNC(=O)CSc2ccsc2[N+](=O)[O-])cc1	-19%	34*	84*	?	-1%
O=C(O)c1c(C(=O)N2N=C3/C(=C/c4ccccc4)CCCC3C2c2ccccc2)cccc1[N+](=O)[O-] (configuration not stated)	-33%[5.75 µM]	3	-9	?	-3%
C=CCCC(=O)N1CCC(n2nccc2NC(=O)CCCc2ccccc2)CC1	0%	13*	20	18%	-2%
CSCC(=O)N1CCC(n2nccc2NC(=O)CCc2ccccc2)CC1	?	-9	-9	20%	-7%
Nc1nc(O)c(N=Nc2ccc(S(N)(=O)=O)cc2)c(=O)[nH]1	-8%	-3	4	-20%	0%
COc1cc(C(CCN2CCCC(C)C2)c2c(OC)cc(OC)c3c(C)cc(=O)oc23)cc(OC)c1OC (configuration not stated)	.	-4	-8	.	.
O=C(c1ccco1)N1CCN(C(=O)c2cccs2)CC1	.	-3	0	10%	0%
c1ccc(CN2CCN(c3nc(-c4ccccn4)nc4ccccc34)CC2)cc1	-99%	10	-9	1.7µM*	-11%
COc1cc(OC)cc(-c2c(C#Cc3ccsc3)c3cc(-c4ccc(C(N)=O)cc4)ccc3n2C)c1	1µM*	.	.	1.3µM*	.
Cc1cccc(NC(=O)CNC(=O)Cc2ccc(S(=O)(=O)N3CCOCC3)s2)c1C	-1%	.	.	?	.
COc1ccc(C(C)C)cc1S(=O)(=O)N1CCN(C)CC1	12µM*	-5	-18	.	3%
COc1ccc(C(=O)N2CCCC(N3CCN(c4ccccc4F)CC3)C2)c(OC)n1 (configuration not stated)	13µM*	-1	2	-3%	-9%
NNc1nc(Nc2ccccc2)nc(Nc2ccccc2)n1	349%	28	36*	8.3µM*	-1%
O=C(O)c1ccccc1SCc1csc(-c2ccccc2)n1	39%	32*	38	21%	-4%
O=C(CN(Cc1ccc2c(c1)OCO2)C(=O)CNC(=O)c1ccco1)NC1CCCCC1	7.4µM*	-4	-2	8%	6%
Cc1nn(C)c(C)c1S(=O)(=O)NC1CCCC1	-24%	-3	-3	?	-5%
O=C(O)c1ccc(N/N=C/c2cc3ccccc3nc2Cl)cc1	207%	38*	84*	185%	-6%
Cc1cc(C)c2c(N)c(C(=O)c3ccccc3)oc2n1	2.3µM*	1	-6	16%	1%
CCC(=O)Nc1ccc(NC(=O)/C=C/c2ccc(Cl)cc2)cc1	9.3µM*	0	-10	13%	-2%

Screening data as filed in PubChem BioAssay.
